# Assay results from paper PMC7862700, “An all-to-all approach to the identification of sequence-specific readers for epigenetic DNA modifications on cytosine”.
# Key:
# Experiment in all cases: DAPPL (digital affinity profiling via proximity ligation, sequencing); 10 mM Tris-HCl pH 7.5, 50 mM NaCl, 1 mM DTT, 4% glycerol, room temperature, 30 min; GST-TFs on glutathione beads, 16-mer random dsDNA library, 0.1% formaldehyde crosslink after washing; high values mean tight binding
# FLI1 = target: T1, FLI1 (Homo sapiens, UniProt Q01543 1-452); conditions: protein: recombinant; tags: N-terminal GST; dsDNA, one strand shown
# T1 sequence: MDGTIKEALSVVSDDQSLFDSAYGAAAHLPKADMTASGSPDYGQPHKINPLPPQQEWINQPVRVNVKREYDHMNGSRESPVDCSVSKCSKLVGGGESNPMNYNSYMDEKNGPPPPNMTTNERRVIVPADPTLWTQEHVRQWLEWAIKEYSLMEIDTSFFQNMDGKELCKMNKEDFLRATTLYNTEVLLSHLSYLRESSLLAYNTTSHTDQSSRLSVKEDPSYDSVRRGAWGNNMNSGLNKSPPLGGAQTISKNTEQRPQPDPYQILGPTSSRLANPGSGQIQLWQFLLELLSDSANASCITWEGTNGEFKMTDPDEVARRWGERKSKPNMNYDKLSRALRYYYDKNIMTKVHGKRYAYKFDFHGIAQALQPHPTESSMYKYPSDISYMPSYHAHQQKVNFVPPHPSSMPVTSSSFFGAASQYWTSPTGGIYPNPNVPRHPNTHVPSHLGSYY
# How it was run: (§1)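 Human transcription factors carrying a GST fusion were produced in yeast, bound to glutathione beads, tagged with DNA barcodes and pooled together with a tag-only sample. Each pool was held with 200 nmole of a random double-stranded 16-mer DNA library in Tris/NaCl/DTT/glycerol buffer for 30 min at room temperature, then washed, crosslinked in 0.1% formaldehyde, proximity-ligated with BsaI/T4 ligase (1 h, 37 °C), PCR-amplified and sequenced on an Illumina NextSeq500. Binding signal is the read frequency of each hexamer for a given factor divided by its frequency in the tag-only sample.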
# ELK1 = target: T2, ELK1 (Homo sapiens, UniProt P19419 1-428); conditions: protein: recombinant; tags: N-terminal GST; dsDNA, one strand shown
# T2 sequence: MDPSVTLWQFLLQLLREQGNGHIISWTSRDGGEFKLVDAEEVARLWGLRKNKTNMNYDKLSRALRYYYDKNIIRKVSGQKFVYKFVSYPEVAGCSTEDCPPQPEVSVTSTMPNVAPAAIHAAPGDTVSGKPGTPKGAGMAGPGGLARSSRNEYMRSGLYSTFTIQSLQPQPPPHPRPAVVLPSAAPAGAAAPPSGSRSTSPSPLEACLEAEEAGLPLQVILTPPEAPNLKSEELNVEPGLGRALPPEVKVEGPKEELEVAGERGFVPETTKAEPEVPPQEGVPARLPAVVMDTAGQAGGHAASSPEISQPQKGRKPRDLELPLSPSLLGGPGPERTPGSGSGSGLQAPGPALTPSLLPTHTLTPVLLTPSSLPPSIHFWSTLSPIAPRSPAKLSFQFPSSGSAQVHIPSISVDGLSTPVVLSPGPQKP
# How it was run: as §1
# GABPA = target: T3, GABPA (Homo sapiens, UniProt Q06546 1-454); conditions: protein: recombinant; tags: N-terminal GST; dsDNA, one strand shown
# T3 sequence: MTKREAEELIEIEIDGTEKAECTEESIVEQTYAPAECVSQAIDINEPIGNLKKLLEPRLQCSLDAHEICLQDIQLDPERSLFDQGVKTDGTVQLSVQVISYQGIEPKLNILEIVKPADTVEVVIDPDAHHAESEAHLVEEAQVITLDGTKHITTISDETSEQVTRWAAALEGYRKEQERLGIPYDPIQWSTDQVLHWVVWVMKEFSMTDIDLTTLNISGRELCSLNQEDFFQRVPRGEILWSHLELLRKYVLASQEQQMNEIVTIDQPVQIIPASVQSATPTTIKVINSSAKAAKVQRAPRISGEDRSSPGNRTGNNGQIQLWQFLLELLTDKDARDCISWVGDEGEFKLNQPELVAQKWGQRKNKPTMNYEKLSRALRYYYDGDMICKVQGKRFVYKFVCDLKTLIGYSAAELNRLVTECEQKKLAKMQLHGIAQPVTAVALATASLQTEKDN
# How it was run: as §1
# ERG = target: T4, ERG (Homo sapiens, UniProt P11308 1-479); conditions: protein: recombinant; tags: N-terminal GST; dsDNA, one strand shown
# T4 sequence: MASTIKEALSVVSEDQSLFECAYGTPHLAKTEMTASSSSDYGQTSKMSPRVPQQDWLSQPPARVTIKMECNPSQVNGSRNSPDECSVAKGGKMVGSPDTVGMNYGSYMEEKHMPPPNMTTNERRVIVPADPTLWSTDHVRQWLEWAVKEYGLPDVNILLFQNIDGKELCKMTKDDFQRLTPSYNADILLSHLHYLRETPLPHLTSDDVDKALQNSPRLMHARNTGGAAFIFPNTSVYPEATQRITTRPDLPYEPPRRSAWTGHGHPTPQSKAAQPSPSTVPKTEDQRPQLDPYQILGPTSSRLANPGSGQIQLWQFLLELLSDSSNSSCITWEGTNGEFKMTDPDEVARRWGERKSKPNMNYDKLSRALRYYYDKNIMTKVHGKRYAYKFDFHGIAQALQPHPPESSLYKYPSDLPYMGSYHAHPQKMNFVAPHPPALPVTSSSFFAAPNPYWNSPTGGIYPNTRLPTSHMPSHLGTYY
# How it was run: as §1
# ELF1 = ELF1 (Homo sapiens, UniProt P32519 1-619); conditions: protein: recombinant; tags: N-terminal GST; dsDNA, one strand shown
# How it was run: as §1
# EHF = target: T5, EHF (Homo sapiens, UniProt Q9NZC4 1-300); conditions: protein: recombinant; tags: N-terminal GST; dsDNA, one strand shown
# T5 sequence: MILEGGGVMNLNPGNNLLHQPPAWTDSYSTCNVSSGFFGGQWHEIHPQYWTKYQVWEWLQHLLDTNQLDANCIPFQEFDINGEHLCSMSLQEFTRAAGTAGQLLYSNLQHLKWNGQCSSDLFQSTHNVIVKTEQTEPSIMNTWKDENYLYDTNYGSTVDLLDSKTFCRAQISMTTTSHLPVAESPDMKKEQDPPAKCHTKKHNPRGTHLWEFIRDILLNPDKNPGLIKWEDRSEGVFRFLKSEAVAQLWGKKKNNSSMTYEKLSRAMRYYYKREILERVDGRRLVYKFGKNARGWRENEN
# How it was run: as §1
# SPI1 = SPI1 (Homo sapiens, UniProt P17947 1-270); conditions: protein: recombinant; tags: N-terminal GST; dsDNA, one strand shown
# How it was run: as §1
# SPIB = SPIB (Homo sapiens, UniProt Q01892 1-262); conditions: protein: recombinant; tags: N-terminal GST; dsDNA, one strand shown
# How it was run: as §1
# ELK3 = target: T6, ELK3 (Homo sapiens, UniProt P41970 1-407); conditions: protein: recombinant; tags: N-terminal GST; dsDNA, one strand shown
# T6 sequence: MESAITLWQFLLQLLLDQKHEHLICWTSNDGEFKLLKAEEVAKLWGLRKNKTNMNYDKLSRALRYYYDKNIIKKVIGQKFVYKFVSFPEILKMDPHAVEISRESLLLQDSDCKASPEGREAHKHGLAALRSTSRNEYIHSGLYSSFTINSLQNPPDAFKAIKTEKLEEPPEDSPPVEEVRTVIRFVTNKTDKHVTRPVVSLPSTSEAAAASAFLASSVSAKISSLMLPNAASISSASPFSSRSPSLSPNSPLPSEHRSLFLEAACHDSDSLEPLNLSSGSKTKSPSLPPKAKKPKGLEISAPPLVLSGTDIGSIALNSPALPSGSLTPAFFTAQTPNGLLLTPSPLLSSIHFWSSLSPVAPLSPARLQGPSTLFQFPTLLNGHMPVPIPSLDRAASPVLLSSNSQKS
# How it was run: as §1
# FEV = target: T7, FEV (Homo sapiens, UniProt Q99581 1-238); conditions: protein: recombinant; tags: N-terminal GST; dsDNA, one strand shown
# T7 sequence: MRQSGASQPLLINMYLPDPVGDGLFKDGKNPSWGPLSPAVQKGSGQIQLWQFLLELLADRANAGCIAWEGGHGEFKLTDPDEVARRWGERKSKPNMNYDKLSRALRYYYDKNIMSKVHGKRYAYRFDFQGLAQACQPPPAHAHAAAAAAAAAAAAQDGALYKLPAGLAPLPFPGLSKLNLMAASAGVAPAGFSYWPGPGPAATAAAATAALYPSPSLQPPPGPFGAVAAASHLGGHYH
# How it was run: as §1
# ETV5 = ETV5 (Homo sapiens, UniProt P41161 1-510); conditions: protein: recombinant; tags: N-terminal GST; dsDNA, one strand shown
# How it was run: as §1
# HSF1 = HSF1 (Homo sapiens, UniProt Q00613 1-529); conditions: protein: recombinant; tags: N-terminal GST; chain copies: 3; dsDNA, one strand shown
# How it was run: as §1
# SPIC = target: T8, SPIC (Homo sapiens, UniProt Q8N5J4 1-248); conditions: protein: recombinant; tags: N-terminal GST; dsDNA, one strand shown
# T8 sequence: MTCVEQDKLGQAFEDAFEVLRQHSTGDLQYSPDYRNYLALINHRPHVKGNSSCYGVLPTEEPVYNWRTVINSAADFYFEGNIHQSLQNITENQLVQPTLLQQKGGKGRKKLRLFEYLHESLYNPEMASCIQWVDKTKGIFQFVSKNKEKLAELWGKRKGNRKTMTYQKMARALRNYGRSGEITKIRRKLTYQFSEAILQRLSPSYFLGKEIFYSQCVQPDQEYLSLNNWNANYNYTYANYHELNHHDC
# How it was run: as §1
# ELF4 = ELF4 (Homo sapiens, UniProt Q99607 1-663); conditions: protein: recombinant; tags: N-terminal GST; dsDNA, one strand shown
# How it was run: as §1
# ELK4 = target: T9, ELK4 (Homo sapiens, UniProt P28324-2 1-405); conditions: protein: recombinant; tags: N-terminal GST; dsDNA, one strand shown
# T9 sequence: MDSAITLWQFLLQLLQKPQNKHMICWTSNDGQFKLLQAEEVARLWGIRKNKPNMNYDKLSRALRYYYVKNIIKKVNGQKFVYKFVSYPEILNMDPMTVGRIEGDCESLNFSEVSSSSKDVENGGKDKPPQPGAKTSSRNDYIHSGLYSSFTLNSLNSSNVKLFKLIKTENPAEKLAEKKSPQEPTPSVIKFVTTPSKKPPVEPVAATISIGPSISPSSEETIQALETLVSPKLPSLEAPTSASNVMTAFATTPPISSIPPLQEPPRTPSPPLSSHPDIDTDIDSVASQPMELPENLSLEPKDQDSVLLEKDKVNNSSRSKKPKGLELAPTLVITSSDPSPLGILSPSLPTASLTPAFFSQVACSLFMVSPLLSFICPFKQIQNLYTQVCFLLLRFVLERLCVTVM
# How it was run: as §1
# ETV2 = target: T10, ETV2 (Homo sapiens, UniProt O00321 1-342); conditions: protein: recombinant; tags: N-terminal GST; dsDNA, one strand shown
# T10 sequence: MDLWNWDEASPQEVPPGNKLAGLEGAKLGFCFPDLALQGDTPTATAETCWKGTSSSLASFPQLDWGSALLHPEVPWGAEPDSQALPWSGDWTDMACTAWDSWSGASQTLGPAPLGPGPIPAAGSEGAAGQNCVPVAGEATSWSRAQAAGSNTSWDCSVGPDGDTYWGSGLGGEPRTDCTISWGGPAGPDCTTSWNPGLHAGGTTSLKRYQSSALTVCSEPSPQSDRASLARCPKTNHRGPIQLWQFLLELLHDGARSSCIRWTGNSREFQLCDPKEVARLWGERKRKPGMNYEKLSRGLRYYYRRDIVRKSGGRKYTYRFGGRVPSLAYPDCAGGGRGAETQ
# How it was run: as §1
# ELF3 = target: T11, ELF3 (Homo sapiens, UniProt P78545 1-371); conditions: protein: recombinant; tags: N-terminal GST; dsDNA, one strand shown
# T11 sequence: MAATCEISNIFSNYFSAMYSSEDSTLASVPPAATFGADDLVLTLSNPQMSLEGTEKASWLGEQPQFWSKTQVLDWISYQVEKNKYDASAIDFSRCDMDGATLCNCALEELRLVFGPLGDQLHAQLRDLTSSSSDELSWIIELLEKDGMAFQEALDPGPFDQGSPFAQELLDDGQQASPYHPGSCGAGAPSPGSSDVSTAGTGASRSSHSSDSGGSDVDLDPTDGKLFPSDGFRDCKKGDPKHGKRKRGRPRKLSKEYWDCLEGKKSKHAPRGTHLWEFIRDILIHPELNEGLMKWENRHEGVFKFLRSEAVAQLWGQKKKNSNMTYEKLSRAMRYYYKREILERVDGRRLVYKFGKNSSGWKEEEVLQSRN
# How it was run: as §1
# ETV1 = ETV1 (Homo sapiens, UniProt P50549 1-477); conditions: protein: recombinant; tags: N-terminal GST; dsDNA, one strand shown
# How it was run: as §1
# Sequence of ELF4 (Q99607 whole entry): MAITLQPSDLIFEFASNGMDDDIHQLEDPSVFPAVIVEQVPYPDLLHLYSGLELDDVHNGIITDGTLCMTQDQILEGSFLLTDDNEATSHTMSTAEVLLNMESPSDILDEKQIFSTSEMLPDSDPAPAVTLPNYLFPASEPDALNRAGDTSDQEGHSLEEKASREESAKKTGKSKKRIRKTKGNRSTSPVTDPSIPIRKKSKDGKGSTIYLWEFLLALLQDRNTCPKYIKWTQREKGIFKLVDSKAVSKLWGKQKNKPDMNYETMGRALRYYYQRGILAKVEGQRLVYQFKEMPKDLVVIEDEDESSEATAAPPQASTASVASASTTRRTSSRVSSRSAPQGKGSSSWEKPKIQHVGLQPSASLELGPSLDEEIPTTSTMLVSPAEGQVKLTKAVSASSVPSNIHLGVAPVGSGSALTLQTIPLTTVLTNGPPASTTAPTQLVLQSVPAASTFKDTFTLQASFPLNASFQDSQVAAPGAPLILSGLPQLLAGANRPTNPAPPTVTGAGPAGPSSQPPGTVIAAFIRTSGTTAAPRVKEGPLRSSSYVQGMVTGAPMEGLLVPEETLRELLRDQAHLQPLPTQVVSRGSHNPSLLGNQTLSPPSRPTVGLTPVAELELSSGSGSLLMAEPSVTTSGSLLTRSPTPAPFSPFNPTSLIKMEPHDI
# Sequence of SPIB (Q01892 whole entry): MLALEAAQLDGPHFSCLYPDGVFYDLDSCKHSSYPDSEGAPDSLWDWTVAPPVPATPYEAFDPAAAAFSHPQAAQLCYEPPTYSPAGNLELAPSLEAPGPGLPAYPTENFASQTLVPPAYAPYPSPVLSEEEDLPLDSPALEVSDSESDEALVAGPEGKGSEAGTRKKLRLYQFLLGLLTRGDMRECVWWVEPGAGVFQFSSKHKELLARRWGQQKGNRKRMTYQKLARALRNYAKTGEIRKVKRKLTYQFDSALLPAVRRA
# Sequence of ETV5 (P41161 whole entry): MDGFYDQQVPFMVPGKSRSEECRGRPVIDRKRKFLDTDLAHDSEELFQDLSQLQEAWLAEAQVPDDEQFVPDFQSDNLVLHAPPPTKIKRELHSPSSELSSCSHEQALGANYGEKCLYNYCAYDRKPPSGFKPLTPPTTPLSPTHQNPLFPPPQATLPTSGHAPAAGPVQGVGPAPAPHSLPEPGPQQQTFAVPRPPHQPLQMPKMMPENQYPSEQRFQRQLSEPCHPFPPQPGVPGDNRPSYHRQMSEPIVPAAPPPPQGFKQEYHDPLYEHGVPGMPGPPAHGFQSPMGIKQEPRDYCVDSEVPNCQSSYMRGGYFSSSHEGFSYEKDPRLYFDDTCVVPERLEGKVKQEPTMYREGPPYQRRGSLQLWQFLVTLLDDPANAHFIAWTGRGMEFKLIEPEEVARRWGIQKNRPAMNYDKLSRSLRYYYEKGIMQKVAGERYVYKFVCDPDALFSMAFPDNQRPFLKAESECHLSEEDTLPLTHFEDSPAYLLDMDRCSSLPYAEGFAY
# Sequence of HSF1 (Q00613 whole entry): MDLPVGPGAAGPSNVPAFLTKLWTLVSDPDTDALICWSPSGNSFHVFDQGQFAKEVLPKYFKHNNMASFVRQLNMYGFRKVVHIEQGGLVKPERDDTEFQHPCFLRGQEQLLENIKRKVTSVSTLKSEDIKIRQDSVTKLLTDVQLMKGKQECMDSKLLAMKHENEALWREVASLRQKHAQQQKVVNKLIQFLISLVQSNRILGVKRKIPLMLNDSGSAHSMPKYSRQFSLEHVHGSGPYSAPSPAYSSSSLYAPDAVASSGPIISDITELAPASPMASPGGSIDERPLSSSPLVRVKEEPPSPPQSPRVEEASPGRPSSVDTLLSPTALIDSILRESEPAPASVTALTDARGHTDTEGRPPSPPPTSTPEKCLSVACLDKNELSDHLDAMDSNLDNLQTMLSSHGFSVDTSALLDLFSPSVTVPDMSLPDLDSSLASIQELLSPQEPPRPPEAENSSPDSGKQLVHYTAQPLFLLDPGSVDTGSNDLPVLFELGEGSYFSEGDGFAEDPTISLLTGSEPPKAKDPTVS
# Sequence of ETV1 (P50549 whole entry): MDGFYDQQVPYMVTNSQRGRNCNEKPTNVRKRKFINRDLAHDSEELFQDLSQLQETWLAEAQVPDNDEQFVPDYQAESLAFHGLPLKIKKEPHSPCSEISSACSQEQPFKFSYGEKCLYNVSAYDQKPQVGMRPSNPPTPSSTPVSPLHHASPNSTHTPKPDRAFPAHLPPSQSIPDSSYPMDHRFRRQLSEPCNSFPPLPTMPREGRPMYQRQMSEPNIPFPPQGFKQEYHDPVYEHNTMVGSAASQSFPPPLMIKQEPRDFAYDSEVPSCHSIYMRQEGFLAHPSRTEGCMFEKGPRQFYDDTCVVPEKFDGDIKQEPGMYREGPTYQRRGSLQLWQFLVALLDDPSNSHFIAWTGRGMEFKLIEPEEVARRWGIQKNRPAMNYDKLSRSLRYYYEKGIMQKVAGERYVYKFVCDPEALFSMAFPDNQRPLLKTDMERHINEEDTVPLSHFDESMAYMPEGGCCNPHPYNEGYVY
# Sequence of ELF1 (P32519 whole entry): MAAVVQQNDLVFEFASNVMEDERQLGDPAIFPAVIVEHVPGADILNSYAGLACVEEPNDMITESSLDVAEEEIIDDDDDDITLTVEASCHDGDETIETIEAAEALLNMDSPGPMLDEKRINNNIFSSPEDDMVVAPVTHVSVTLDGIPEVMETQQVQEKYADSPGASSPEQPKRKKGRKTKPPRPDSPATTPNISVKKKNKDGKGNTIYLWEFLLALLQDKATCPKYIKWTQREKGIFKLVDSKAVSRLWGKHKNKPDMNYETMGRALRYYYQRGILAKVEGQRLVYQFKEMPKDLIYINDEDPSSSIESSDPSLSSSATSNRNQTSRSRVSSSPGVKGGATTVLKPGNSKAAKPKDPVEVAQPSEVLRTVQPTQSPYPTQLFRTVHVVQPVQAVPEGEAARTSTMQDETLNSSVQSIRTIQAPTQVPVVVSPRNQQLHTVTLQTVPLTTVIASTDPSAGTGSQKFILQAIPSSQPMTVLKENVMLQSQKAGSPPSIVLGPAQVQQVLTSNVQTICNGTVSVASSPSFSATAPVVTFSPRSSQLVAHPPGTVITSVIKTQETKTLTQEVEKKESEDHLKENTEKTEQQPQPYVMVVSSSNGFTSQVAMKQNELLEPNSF
sequence,measurement,setting,value
CCGACA,binding signal,FLI1,"1.2 fold enrichment (6-mer frequency, TF over GST control)"
same,binding signal,ELK1,"1.18 fold enrichment (6-mer frequency, TF over GST control)"
same,binding signal,GABPA,"1.11 fold enrichment (6-mer frequency, TF over GST control)"
same,binding signal,ERG,"1.29 fold enrichment (6-mer frequency, TF over GST control)"
same,binding signal,ELF1,"1.27 fold enrichment (6-mer frequency, TF over GST control)"
same,binding signal,EHF,"1.21 fold enrichment (6-mer frequency, TF over GST control)"
same,binding signal,SPI1,"1.24 fold enrichment (6-mer frequency, TF over GST control)"
same,binding signal,SPIB,"1.25 fold enrichment (6-mer frequency, TF over GST control)"
same,binding signal,ELK3,"1.16 fold enrichment (6-mer frequency, TF over GST control)"
same,binding signal,FEV,"1.31 fold enrichment (6-mer frequency, TF over GST control)"
same,binding signal,ETV5,"1.24 fold enrichment (6-mer frequency, TF over GST control)"
same,binding signal,HSF1,"1.03 fold enrichment (6-mer frequency, TF over GST control)"
same,binding signal,SPIC,"1.34 fold enrichment (6-mer frequency, TF over GST control)"
same,binding signal,ELF4,"1.13 fold enrichment (6-mer frequency, TF over GST control)"
same,binding signal,ELK4,"1.14 fold enrichment (6-mer frequency, TF over GST control)"
same,binding signal,ETV2,"1.32 fold enrichment (6-mer frequency, TF over GST control)"
same,binding signal,ELF3,"1.18 fold enrichment (6-mer frequency, TF over GST control)"
same,binding signal,ETV1,"1.28 fold enrichment (6-mer frequency, TF over GST control)"
